# Assay results as given in the supplement of paper PMC12282887.
# ± gives the standard deviation of the averaged measurements.
# Key:
# Experiment in all cases: promoter activity interaction Z-score (Lux/OD deviation from empty-vector control); higher = stronger promoter induction by the compound
# [1] = test system: E. coli BW25113 acrABp lux reporter
# How it was run: (§1)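 Four 1:2 dilutions of each compound were tested in biological duplicates on E. coli BW25113 carrying low-copy luxCDABE promoter reporters, either wild type or deleted for one of three genes. Cultures of 40 µl LB Lennox in 384-well plates were kept at 37°C and read for OD600 and luminescence every 30 min for 12 h. Integration windows were 0–8 h for wild type and 1–9 h for deletion strains, and wells under 10% of the median growth value were discarded. The score is a Z-transformed residual of growth-normalised luminescence relative to a control fit.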
# [2] = test system: E. coli BW25113 micFp lux reporter
# How it was run: as §1
# [3] = test system: E. coli BW25113 ompFp lux reporter
# How it was run: as §1
# [4] = test system: E. coli BW25113 robp lux reporter
# How it was run: as §1
# [5] = test system: E. coli BW25113 soxSp lux reporter
# How it was run: as §1
# [6] = test system: E. coli BW25113 tolCp lux reporter
# How it was run: as §1
# [7] = 0.011 µg/ml, genetic background: wild type
# [8] = 0.011 µg/ml, genetic background: ΔmarA
# [9] = 0.011 µg/ml, genetic background: Δrob
# [10] = 0.011 µg/ml, genetic background: ΔsoxS
# [11] = 0.022 µg/ml, genetic background: wild type
# [12] = 0.022 µg/ml, genetic background: ΔmarA
# [13] = 0.022 µg/ml, genetic background: Δrob
# [14] = 0.022 µg/ml, genetic background: ΔsoxS
# [15] = 0.044 µg/ml, genetic background: wild type
# [16] = 0.044 µg/ml, genetic background: ΔmarA
# [17] = 0.044 µg/ml, genetic background: Δrob
# [18] = 0.044 µg/ml, genetic background: ΔsoxS
# [19] = 0.0081 µg/ml, genetic background: wild type
# [20] = 0.0081 µg/ml, genetic background: ΔmarA
# [21] = 0.0081 µg/ml, genetic background: Δrob
# [22] = 0.0081 µg/ml, genetic background: ΔsoxS
# [23] = 0.016 µg/ml, genetic background: wild type
# [24] = 0.016 µg/ml, genetic background: ΔmarA
# [25] = 0.016 µg/ml, genetic background: Δrob
# [26] = 0.016 µg/ml, genetic background: ΔsoxS
# [27] = 0.033 µg/ml, genetic background: wild type
# [28] = 0.033 µg/ml, genetic background: ΔmarA
# [29] = 0.033 µg/ml, genetic background: Δrob
# [30] = 0.033 µg/ml, genetic background: ΔsoxS
structure (smiles),measurement,setting,value
C[C@@H](O)[C@H]1C(=O)N2C(C(=O)O)=C(S[C@@H]3CN[C@H](C(=O)N(C)C)C3)[C@H](C)[C@H]12 [Meropenem],promoter activity interaction Z-score,[1]; [7],-0.325 ± 0.13
same,promoter activity interaction Z-score,[1]; [8],-0.25 ± 1.2
same,promoter activity interaction Z-score,[1]; [9],-0.499 ± 0.11
same,promoter activity interaction Z-score,[1]; [10],-0.443 ± 0.38
same,promoter activity interaction Z-score,[1]; [11],-0.443 ± 0.2
same,promoter activity interaction Z-score,[1]; [12],0.239 ± 0.72
same,promoter activity interaction Z-score,[1]; [13],-0.429 ± 0.27
same,promoter activity interaction Z-score,[1]; [14],-0.714 ± 0.56
same,promoter activity interaction Z-score,[1]; [15],-0.272 ± 0.31
same,promoter activity interaction Z-score,[1]; [16],-0.463 ± 0.48
same,promoter activity interaction Z-score,[1]; [17],-0.0657
same,promoter activity interaction Z-score,[1]; [18],-1.05 ± 0.84
same,promoter activity interaction Z-score,[2]; [7],-0.112 ± 0.01
same,promoter activity interaction Z-score,[2]; [8],0.0252 ± 0.018
same,promoter activity interaction Z-score,[2]; [9],-0.116 ± 0.077
same,promoter activity interaction Z-score,[2]; [10],-0.229 ± 0.14
same,promoter activity interaction Z-score,[2]; [11],0.415 ± 0.16
same,promoter activity interaction Z-score,[2]; [12],-0.0395 ± 0.041
same,promoter activity interaction Z-score,[2]; [13],0.325 ± 0.09
same,promoter activity interaction Z-score,[2]; [14],0.0746 ± 0.14
same,promoter activity interaction Z-score,[2]; [15],-0.67 ± 0.27
same,promoter activity interaction Z-score,[2]; [16],-0.111 ± 0.099
same,promoter activity interaction Z-score,[2]; [17],-0.153 ± 0.23
same,promoter activity interaction Z-score,[2]; [18],0.149 ± 0.13
same,promoter activity interaction Z-score,[3]; [7],-0.54 ± 0.28
same,promoter activity interaction Z-score,[3]; [8],-0.583 ± 0.092
same,promoter activity interaction Z-score,[3]; [9],-0.754 ± 0.17
same,promoter activity interaction Z-score,[3]; [10],-0.418 ± 0.015
same,promoter activity interaction Z-score,[3]; [11],-0.588 ± 0.17
same,promoter activity interaction Z-score,[3]; [12],-0.0893 ± 0.4
same,promoter activity interaction Z-score,[3]; [13],-0.761 ± 1
same,promoter activity interaction Z-score,[3]; [14],0.398 ± 0.68
same,promoter activity interaction Z-score,[3]; [15],-2.42 ± 0.71
same,promoter activity interaction Z-score,[3]; [16],-1.11 ± 1.2
same,promoter activity interaction Z-score,[3]; [17],-3.33
same,promoter activity interaction Z-score,[3]; [18],-0.548 ± 0.013
same,promoter activity interaction Z-score,[4]; [7],0.101 ± 0.27
same,promoter activity interaction Z-score,[4]; [8],-0.585 ± 0.075
same,promoter activity interaction Z-score,[4]; [9],-0.128 ± 0.22
same,promoter activity interaction Z-score,[4]; [10],-0.321 ± 0.77
same,promoter activity interaction Z-score,[4]; [11],-0.965 ± 0.67
same,promoter activity interaction Z-score,[4]; [12],0.101 ± 0.13
same,promoter activity interaction Z-score,[4]; [13],-0.78 ± 0.081
same,promoter activity interaction Z-score,[4]; [14],0.872 ± 0.96
same,promoter activity interaction Z-score,[4]; [15],-1.9
same,promoter activity interaction Z-score,[4]; [16],-1.13 ± 0.46
same,promoter activity interaction Z-score,[4]; [17],-2.08 ± 0.078
same,promoter activity interaction Z-score,[4]; [18],-1.54 ± 0.12
same,promoter activity interaction Z-score,[5]; [7],-0.0716 ± 0.075
same,promoter activity interaction Z-score,[5]; [8],-0.0983 ± 0.033
same,promoter activity interaction Z-score,[5]; [9],-0.37 ± 0.018
same,promoter activity interaction Z-score,[5]; [10],0.00722 ± 0.14
same,promoter activity interaction Z-score,[5]; [11],-0.334 ± 0.51
same,promoter activity interaction Z-score,[5]; [12],-0.124 ± 0.17
same,promoter activity interaction Z-score,[5]; [13],-0.218 ± 0.073
same,promoter activity interaction Z-score,[5]; [14],0.588 ± 0.26
same,promoter activity interaction Z-score,[5]; [16],-1.21
same,promoter activity interaction Z-score,[5]; [17],-0.982 ± 0.23
same,promoter activity interaction Z-score,[5]; [18],0.387 ± 0.062
same,promoter activity interaction Z-score,[6]; [7],-0.834 ± 0.2
same,promoter activity interaction Z-score,[6]; [8],-1.09 ± 0.39
same,promoter activity interaction Z-score,[6]; [9],-0.937 ± 0.21
same,promoter activity interaction Z-score,[6]; [10],-0.582 ± 0.57
same,promoter activity interaction Z-score,[6]; [11],-0.873 ± 0.14
same,promoter activity interaction Z-score,[6]; [12],-0.075 ± 1
same,promoter activity interaction Z-score,[6]; [13],-1.42 ± 0.33
same,promoter activity interaction Z-score,[6]; [14],-0.223 ± 0.39
same,promoter activity interaction Z-score,[6]; [15],-1.14
same,promoter activity interaction Z-score,[6]; [16],-0.703
same,promoter activity interaction Z-score,[6]; [17],-1.44 ± 0.34
same,promoter activity interaction Z-score,[6]; [18],0.705
CC1(C)S[C@@H]2[C@H](/N=C/N3CCCCCC3)C(=O)N2[C@H]1C(=O)O [Mecillinam],promoter activity interaction Z-score,[1]; [19],0.0459 ± 0.4
same,promoter activity interaction Z-score,[1]; [20],1.25 ± 1.5
same,promoter activity interaction Z-score,[1]; [21],-0.273 ± 0.055
same,promoter activity interaction Z-score,[1]; [22],-0.522 ± 0.019
same,promoter activity interaction Z-score,[1]; [23],-0.377 ± 0.16
same,promoter activity interaction Z-score,[1]; [24],0.612 ± 0.15
same,promoter activity interaction Z-score,[1]; [25],-0.267 ± 0.022
same,promoter activity interaction Z-score,[1]; [26],-0.431 ± 0.57
same,promoter activity interaction Z-score,[1]; [27],0.0507 ± 0.0088
same,promoter activity interaction Z-score,[1]; [28],-0.755
same,promoter activity interaction Z-score,[1]; [29],0.113 ± 0.12
same,promoter activity interaction Z-score,[1]; [30],-0.499 ± 0.14
same,promoter activity interaction Z-score,[2]; [19],0.276 ± 0.25
same,promoter activity interaction Z-score,[2]; [20],0.207 ± 0.062
same,promoter activity interaction Z-score,[2]; [21],0.351 ± 0.025
same,promoter activity interaction Z-score,[2]; [22],-0.288 ± 0.15
same,promoter activity interaction Z-score,[2]; [23],0.194 ± 0.12
same,promoter activity interaction Z-score,[2]; [24],0.155 ± 0.054
same,promoter activity interaction Z-score,[2]; [25],0.474 ± 0.16
same,promoter activity interaction Z-score,[2]; [26],0.251 ± 0.044
same,promoter activity interaction Z-score,[2]; [27],0.824 ± 0.39
same,promoter activity interaction Z-score,[2]; [28],-0.211 ± 0.025
same,promoter activity interaction Z-score,[2]; [29],-0.0142 ± 0.33
same,promoter activity interaction Z-score,[2]; [30],0.562 ± 0.17
same,promoter activity interaction Z-score,[3]; [19],0.00268 ± 0.17
same,promoter activity interaction Z-score,[3]; [20],-0.0176 ± 0.4
same,promoter activity interaction Z-score,[3]; [21],-0.211 ± 0.62
same,promoter activity interaction Z-score,[3]; [22],-0.38 ± 0.044
same,promoter activity interaction Z-score,[3]; [23],-1.12 ± 0.37
same,promoter activity interaction Z-score,[3]; [24],-0.241 ± 0.0076
same,promoter activity interaction Z-score,[3]; [25],-0.807 ± 1.2
same,promoter activity interaction Z-score,[3]; [26],-0.124 ± 0.41
same,promoter activity interaction Z-score,[3]; [27],-1.28 ± 0.79
same,promoter activity interaction Z-score,[3]; [28],-0.894 ± 1.1
same,promoter activity interaction Z-score,[3]; [29],-1.44
same,promoter activity interaction Z-score,[3]; [30],0.0879 ± 0.27
same,promoter activity interaction Z-score,[4]; [19],0.327 ± 0.16
same,promoter activity interaction Z-score,[4]; [20],1.43 ± 0.17
same,promoter activity interaction Z-score,[4]; [21],-0.0357 ± 0.087
same,promoter activity interaction Z-score,[4]; [22],0.198 ± 0.16
same,promoter activity interaction Z-score,[4]; [23],-0.956 ± 0.2
same,promoter activity interaction Z-score,[4]; [24],0.379 ± 0.24
same,promoter activity interaction Z-score,[4]; [25],-1.19 ± 0.41
same,promoter activity interaction Z-score,[4]; [26],0.457 ± 1.5
same,promoter activity interaction Z-score,[4]; [27],-1.37 ± 0.12
same,promoter activity interaction Z-score,[4]; [28],-0.827 ± 0.15
same,promoter activity interaction Z-score,[4]; [29],-1.65
same,promoter activity interaction Z-score,[4]; [30],-1.03 ± 0.28
same,promoter activity interaction Z-score,[5]; [19],0.14 ± 0.081
same,promoter activity interaction Z-score,[5]; [20],0.149 ± 0.16
same,promoter activity interaction Z-score,[5]; [21],0.13 ± 0.12
same,promoter activity interaction Z-score,[5]; [22],0.171 ± 0.015
same,promoter activity interaction Z-score,[5]; [23],0.0658 ± 0.21
same,promoter activity interaction Z-score,[5]; [24],0.371 ± 0.073
same,promoter activity interaction Z-score,[5]; [25],0.0922 ± 0.097
same,promoter activity interaction Z-score,[5]; [26],0.495 ± 0.048
same,promoter activity interaction Z-score,[5]; [27],0.18 ± 0.061
same,promoter activity interaction Z-score,[5]; [28],0.154 ± 0.13
same,promoter activity interaction Z-score,[5]; [29],-0.163 ± 0.38
same,promoter activity interaction Z-score,[5]; [30],0.865 ± 0.22
same,promoter activity interaction Z-score,[6]; [19],0.00505 ± 0.64
same,promoter activity interaction Z-score,[6]; [20],-0.0513 ± 0.34
same,promoter activity interaction Z-score,[6]; [21],-0.155 ± 0.23
same,promoter activity interaction Z-score,[6]; [22],-0.674 ± 0.22
same,promoter activity interaction Z-score,[6]; [23],-0.967 ± 0.5
same,promoter activity interaction Z-score,[6]; [24],-0.771 ± 0.8
same,promoter activity interaction Z-score,[6]; [25],-1 ± 0.24
same,promoter activity interaction Z-score,[6]; [26],-0.0514 ± 0.98
same,promoter activity interaction Z-score,[6]; [27],-0.779 ± 2.4
same,promoter activity interaction Z-score,[6]; [28],-0.938
same,promoter activity interaction Z-score,[6]; [29],0.0896 ± 2.1
same,promoter activity interaction Z-score,[6]; [30],1.16 ± 0.64
